Shiga toxin inh: A qHTS for Small Molecule Inhibitors of Shiga Toxin. Vero cells, Shiga toxin protein synthesis inhibition reporter. inhibition, % at 38.7 µM. actives 9.2% (n = 290,000). AID 2315, 2010; in the data active = inhibition mostly above about 28%, no sharp cut-off; inactive = mostly below about 43%; also: 0% is about no effect
FBPA Giardia inh: qHTS Assay for Inhibitors of Fructose-1,6-bisphosphate Aldolase from Giardia Lamblia; A8B2U2; purified Giardia FBPA; Potency, µM (highest dose often 59.6 µM), without a hit: at the top dose activity, negative = inhibition, hits mostly inhibitors; actives 0.71% (n = 290,000); AID 2451, 2010; also: potency is read from the fitted curve at half-maximal effect; % is scaled to controls: 0 for no effect and ±100 for the full control effect; nearly all actives have a fitted effect of over 55% in size
Target sequence (A8B2U2 whole entry, looked up): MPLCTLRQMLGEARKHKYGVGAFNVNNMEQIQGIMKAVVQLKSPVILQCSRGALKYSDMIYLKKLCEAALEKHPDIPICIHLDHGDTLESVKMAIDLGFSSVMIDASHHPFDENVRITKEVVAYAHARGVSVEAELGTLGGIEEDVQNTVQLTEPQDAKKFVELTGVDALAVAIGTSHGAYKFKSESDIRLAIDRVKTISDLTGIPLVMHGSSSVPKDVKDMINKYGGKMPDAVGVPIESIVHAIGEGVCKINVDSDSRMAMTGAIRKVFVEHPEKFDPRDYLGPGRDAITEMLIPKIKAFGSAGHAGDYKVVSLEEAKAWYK
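40 nM FBPA preincubated 10 min at RT with compound (up to 57.5 uM final), then substrate plus GAPDH/TPI/NAD/arsenate coupling and diaphorase/resazurin added. Fluorescence read after 20 min at RT, 525/598 nm.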
CHX counter: Cycloheximide Counterscreen for Small Molecule Inhibitors of Shiga Toxin. max response, %. actives 12% (n = 300,000). cell reporter, cycloheximide protein synthesis inhibition counterscreen; in the data active = max response mostly above about 13%, no sharp cut-off; inactive = mostly below about 14%; also: read at 38.3 µM for the half of the compounds with a filed dose; 0% is about no effect
LmPK inhibitor: qHTS Assay for Inhibitors of Leishmania Mexicana Pyruvate Kinase (LmPK); Potency, µM (highest dose often 57.5 µM), for inactives: at the top dose activity change, negative = inhibition, most hits filed as inhibitors; Q27686; AID 1721, 2009; actives 0.37% (n = 290,000); purified LmPK, Kinase-Glo ATP luminescence, 1 h; also: potency is read from the fitted curve at half-maximal effect; % is scaled to controls: 0 for no effect and ±100 for the full control effect
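Screened at intermediate enzyme activity to detect both inhibitors and activators: LmPK at 0.1 nM, with a 0.5 nM enzyme column as activation reference. PEP 0.5 mM, ADP 0.1 mM; ATP detected by luminescence after 1 h.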
TbPYK inhibitor: qHTS of Trypanosoma Brucei Inhibitors | TbPYK enzyme, Kinase-Glo Plus ATP luminescence, 45 min | Potency, µM (doses to about 76.8 µM), for the others: top-dose activity, negative = inhibition, hits mostly inhibitors | actives 0.12% (n = 410,000) | AID 624173, 2012; also: potency is read from the fitted curve at half-maximal effect; % is scaled to controls: 0 for no effect and ±100 for the full control effect; nearly all actives have a fitted effect of over 50% in size
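Assay buffer: 50 mM TEA pH 7.2, 100 mM KCl, 10 mM MgCl2, 0.05% BSA, 0.01% Tween-20. Pyruvate kinase from T. brucei plus substrate met compound, then ADP (130 uM final). Luminescence was read post 45 min RT.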
Sm TGR block: qHTS Assay for the Inhibitors of Schistosoma Mansoni Peroxiredoxins; Potency, µM (highest dose often 114 µM), for inactives: at the highest dose activity change, negative = inhibition, actives largely listed as inhibitors; purified TGR, DTNB reduction, TNB absorbance 405 nm; AID 485364, 2010; Schistosoma mansoni thioredoxin glutathione reductase (TGR), Q962Y6; actives 3% (n = 360,000); also: potency is read from the fitted curve at half-maximal effect; % is scaled to controls: 0 for no effect and ±100 for the full control effect; nearly all actives have a fitted effect of over 60% in size
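Kinetic colorimetric format: TGR-catalysed, NADPH-driven DTNB reduction monitored via TNB absorbance. Enzyme dispensed at 20 nM; compound exposure 15 min at room temperature before reaction start.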
* = called active by the depositor; ? = inconclusive; · = no result given; [ ] = dose if it differs, or a comment. Only a selection was taken, and hits are over-represented in it overall. Unless noted, calls follow the shape of the dose curve; as a rule, active = well fitted curve in the direction sought with a large enough effect; inconclusive = small, poorly fitted or top-dose-only effect, or another doubt; inactive = no such curve, though single readings can be large; an effect the other way counts as inactive or inconclusive.

SMILES	Shiga toxin inh	FBPA Giardia inh	CHX counter	LmPK inhibitor	TbPYK inhibitor	Sm TGR block
CCOc1ccc(C(=O)N2CCN(c3ccccc3)CC2)cc1	30*	3%	11	0%	-18%	-1%
CC(C)CC(c1nnnn1Cc1cccs1)N1CCN(c2nc3ccccc3s2)CC1 (stereo not drawn)	-11	2%	20*	6%	-1%	5%
COc1ccc(Cc2nnc3sc(SCC(=O)Nc4ccccc4)nn3c2=O)cc1OC	·	·	·	·	0%	7%
O=C(c1cccs1)N(CCN1CCCCC1)CC1CCCN(C2CCCC2)C1 (stereo not drawn)	53*	0%	36*	5%	-2%	5%
CCN(CC)S(=O)(=O)c1cc(C(=O)NC2CCCCC2)ccc1C	104*	-2%	42*	1%	5%	27%
O=C(Nc1cc2c(oc1=O)CCCC2=O)c1ccccc1	17*	-1%	33*	-3%	1%	7%
CC(=O)Nc1ccc(/C(C)=N\NC(=O)c2ccc(-c3ccccc3)cc2)cc1	7	0%	12	3%	·	0%
COC(=O)c1cc2c(n1S(=O)(=O)c1ccc(C)cc1)C(=O)C(=O)c1[nH]cc(C(=O)OCc3ccccc3)c1-2	·	·	·	·	-3%	·
O=C(COc1ccccc1Cl)Nc1ccccc1C(=O)N1CCCCC1	85*	·	43*	-1%	2%	5%
COc1cc(-c2nc(-c3ccccn3)no2)cc(OC)c1OC	81*	0%	17*	4%	-1%	-5%
CN1CCN(c2nc(-c3ccc(C(C)(C)C)cc3)nc3ccccc23)CC1	59*	?	57*	-2%	-2%	12%
O=C(COC(=O)c1ccc(F)cc1F)NCCC1=CCCCC1	·	·	·	·	2%	-13%
COCCNC(=O)CN1C(=O)COc2ccc(S(=O)(=O)N3CCCC3)cc21	·	·	·	·	3%	-11%
O=c1oc2ccccc2cc1-c1nc2c(s1)CCCC2	56*	4%	31*	13µM*	-21%	0%
NC(=O)C1CC(=O)N(c2ccc(OCc3ccc(F)cc3)cc2)C1 (stereo not drawn)	94*	13%	37*	0%	-3%	0%
COCCCNC(=O)c1ccc(NC(=O)N2CCCCc3ccccc32)cc1	·	·	·	·	-2%	8%
Cc1ccc(-n2ncc(C(=O)NC3CCCCC3)c2C2CCN(C(=O)OC(C)(C)C)CC2)cc1	·	·	·	·	2%	10%
O=C(c1cccs1)c1cn(CC(=O)N2CCc3ccccc3C2)c2ccccc12	5	-6%	48*	1%	5%	-15%
COC(=O)C1=C(C(=O)OC)[C@@H]2N(C)c3ccccc3[C@@]23C[C@@H](C(=O)OC)N(S(=O)(=O)c2ccc(C#N)cc2)C3=N1	·	3%[12.9 µM]	·	-4%[11.5 µM]	·	·
Cc1csc(NC(=O)CCC(=O)N(CC(=O)NC2CCCCC2)c2ccccc2)n1	2	10%	-3	-6%	3%	6%
CCNc1ncc2nc(-c3ccc(OC)cc3)c(=O)n(CCc3ccccc3)c2n1	·	6%	·	·	·	·
COc1cc(CNc2nc3ccccc3n2Cc2ccccc2)ccc1O	·	·	·	·	3%	·
CCCC(=O)NNC(=O)CC(=O)Nc1ccccc1C(=O)O	-13	-14%	-2	-5%	4%	5%
CCOc1ccc(NS(=O)(=O)c2cc(C(=O)N3CCN(c4ccccc4O)CC3)ccc2Cl)cc1	·	·	·	·	-3%	-1%
Cc1cc(C)cc(OCC(=O)NC2=NCCS2)c1	-3	1%	7	-2%	-6%	3%
CCC1CCc2sc(C(=O)NCc3ccccn3)cc2C1 (stereo not drawn)	61*	·	37*	1%	-3%	-2%

From PubChem
